In the library only some 11% were active in any assay of this set; here they are far more common.
PNC assembly inh = High Content Assay for Compounds that inhibit the Assembly of the Perinucleolar Compartment | PC3M PTB-GFP, PNC prevalence imaging, 16 h; active compounds read low | activity change (PNC), negative = inhibition, % at 10 µM | hit rate 3.1% among 140,000 | AID 2417, 2010;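 active = readout at or below -70, meaning at least 70% loss of cells showing the perinucleolar compartment, a nuclear body marking cancer cells; inconclusive = readout between -30 and a set limit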;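 note: plate controls were DMSO wells for no effect and camptothecin positive control wells for full effect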
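PC3M cells stably expressing PTB-GFP, 750–1000 cells/well, treated 16 h at 37 °C with compound (23 nl of library stock), in duplicate. After paraformaldehyde fixation and Hoechst stain, imaged at 20x; PNC prevalence scored by image analysis.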
HPGD inh = qHTS Assay for Inhibitors of HPGD (15-Hydroxyprostaglandin Dehydrogenase) | 15-hydroxyprostaglandin dehydrogenase [NAD(+)] (Homo sapiens), P15428 | purified HPGD, NADH fluorescence kinetic, PGE2 substrate | Potency, µM, without a hit: at the top dose activity change, negative = inhibition, actives largely listed as inhibitors | hit rate 4.3% among 150,000 | AID 894, 2007; active = well fitted inhibition curve with a large enough effect, not every such curve was filed as active; inconclusive = small, poorly fitted or top-dose-only effect, or another doubt; inactive = no such curve, though single readings can be large or run the other way; note: potency is the fitted concentration of half-maximal effect; % is set by controls: 0 for no effect and ±100 for the full control effect
Target sequence (P15428 whole entry, looked up): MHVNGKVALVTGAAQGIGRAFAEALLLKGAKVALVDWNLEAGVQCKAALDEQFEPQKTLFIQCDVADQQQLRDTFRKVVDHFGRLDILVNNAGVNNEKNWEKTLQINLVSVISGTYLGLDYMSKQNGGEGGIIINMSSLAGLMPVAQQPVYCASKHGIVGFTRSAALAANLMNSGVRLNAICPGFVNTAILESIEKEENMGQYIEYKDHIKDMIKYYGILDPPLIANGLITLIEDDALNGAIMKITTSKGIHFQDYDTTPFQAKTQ
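20 nM HPGD preincubated 15 min at room temperature with compound in 50 mM Tris-HCl pH 8, 0.01% Tween 20. Started with 1 mM NAD+ and 30 uM prostaglandin E2; NADH fluorescence (360/450 nm) read 5 times over 30-s intervals, last minus first.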
HTT ATP protect = qHTS Multiplex Assay to Identify Dual Action Probes in a Cell Model of Huntington: Cytoprotection (ATP). Potency, µM (series often up to 56.4 µM), inactives show cytoprotection (ATP increase), hits mostly activators. hit rate 0.14% among 230,000. PC12 HTT-Q103 induced, cytoprotection, ATP luminescence, 40 h; note: potency is the fitted concentration of half-maximal effect; % of control where 0% means no effect; nearly all actives have a fitted effect of over 45% in size
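Huntington model: PC12 line, ecdysone-inducible HTTQ103 exon1–GFP, tebufenozide 100 nM. Test articles in a dose series. Endpoint luminescence from cellular ATP.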
ALDH1A1 inh = qHTS Assay for Inhibitors of Aldehyde Dehydrogenase 1 (ALDH1A1); Aldehyde dehydrogenase 1A1 (Homo sapiens), P00352; Purified ALDH1A1, NADH fluorescence, propionaldehyde substrate; Potency, µM (series often up to 75.3 µM), for the others: at the top dose activity, negative = inhibition, usual class: inhibitors; hit rate 7.3% among 220,000; AID 1030, 2008; active = well fitted inhibition curve with a large enough effect, not every such curve was filed as active; inconclusive = small, poorly fitted or top-dose-only effect, or another doubt; inactive = no such curve, though single readings can be large or run the other way;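 note: potency is the fitted concentration of half-maximal effect; plate controls were no enzyme wells and a reference inhibitor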
Target sequence (P00352 whole entry, looked up): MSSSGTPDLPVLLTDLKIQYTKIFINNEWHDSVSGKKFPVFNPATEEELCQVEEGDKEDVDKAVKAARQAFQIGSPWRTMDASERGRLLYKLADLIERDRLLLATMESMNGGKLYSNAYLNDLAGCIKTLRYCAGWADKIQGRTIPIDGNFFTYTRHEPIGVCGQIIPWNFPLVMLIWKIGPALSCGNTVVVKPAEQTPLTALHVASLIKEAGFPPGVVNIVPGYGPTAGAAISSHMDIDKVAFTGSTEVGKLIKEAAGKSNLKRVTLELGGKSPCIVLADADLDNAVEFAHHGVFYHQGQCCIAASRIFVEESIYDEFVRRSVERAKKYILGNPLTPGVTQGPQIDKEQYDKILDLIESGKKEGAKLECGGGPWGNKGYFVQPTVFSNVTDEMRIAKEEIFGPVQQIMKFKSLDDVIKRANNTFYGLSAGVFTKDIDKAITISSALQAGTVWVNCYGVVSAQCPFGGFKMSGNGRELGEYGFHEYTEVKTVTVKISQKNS
GoLoco inh red = qHTS Assay for Inhibitors of RGS12 GoLoco Motif Activity (Red Fluorophore); Guanine nucleotide-binding protein G(i) subunit alpha-1 (Homo sapiens), P63096; Gai1:RGS12 GoLoco peptide FP, rhodamine, 10 min; Potency, µM (top dose mostly 61.6 µM), for inactives: top-dose activity, negative = inhibition, usual class: inhibitors; hit rate 0.44% among 230,000; AID 880, 2007; active = well fitted inhibition curve with a large enough effect, not every such curve was filed as active; inactive = no such curve, though single readings can be large or run the other way; note: potency is the fitted concentration of half-maximal effect; % is set by controls: 0 for no effect and ±100 for the full control effect; nearly all actives have a fitted effect of over 30% in size
HTT aggregate = qHTS Multiplex Assay to Identify Dual Action Probes in a Cell Model of Huntington: Aggregate Formation (GFP). Potency, µM (highest dose often 46.1 µM), for inactives: at the highest dose activity change, negative = inhibition, actives largely listed as inhibitors. PC12 HttQ103-GFP aggregates, Acumen cytometry, 40 h. AID 1688, 2009. hit rate 1.1% among 220,000; note: potency is the fitted concentration of half-maximal effect; % is set by controls: 0 for no effect and ±100 for the full control effect; nearly all actives have a fitted effect of over 60% in size
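Multiplexed with ATP-based cell death, this channel scores GFP aggregates in PC12 cells expressing inducible HTTex1-Q103-GFP. Induction used 100 nM tebufenozide; compounds were tested in concentration series.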
The depositor's hits bear a star; ? = inconclusive; · = no result shown; [ ] = dose if it differs, or a comment. Unless noted, calls come from the whole dose curve; as a rule, active = well fitted curve in the direction sought with a large enough effect; inconclusive = small, poorly fitted or top-dose-only effect, or another doubt; inactive = no such curve, though single readings can be large; an effect the other way counts as inactive or inconclusive.

SMILES	PNC assembly inh	HPGD inh	HTT ATP protect	ALDH1A1 inh	GoLoco inh red	HTT aggregate
O=[N+]([O-])c1ccc(C2=NCCO2)cc1	·	·	5%[10 µM]	·	-1%	-22%[9.22 µM]
N#CCCN(C(=O)COc1ccc(F)cc1Br)c1ccccc1F	·	·	-37%	18µM*	-5%	-5%
O=Cc1ccc(-c2ccc(C(=O)O)cc2)o1	·	·	-7%[10 µM]	·	-6%	1%[9.22 µM]
COc1ccc(-c2nnc3ccc(SCC(=O)NCc4ccco4)nn23)cc1OC	-5	14µM*	-24%	-50%	-4%	-7%
Cc1onc(-c2ccccc2Cl)c1C(=O)Nc1nnc(-c2cccc([N+](=O)[O-])c2)s1	-108*	-14%	11%[10 µM]	?	-1%	?
Cc1cc(C)c(S(=O)(=O)N2CCN(C(=O)N(C)C)CC2)c(C)c1	·	·	5%[10 µM]	4.5µM*	1%	0%[9.22 µM]
CCOC(=O)C1CCCN(C(=O)c2sc3nc(C)nc(N(CC)CC)c3c2C)C1 (centres undefined)	-2	14µM*	3%[10 µM]	3%	4%	0%
O=S1(=O)CC(O)C(NCc2ccco2)C1 (centres undefined)	-26	-2%	16%	2%	8%	-10%
N/C(=N\O)c1ccc(NC(=O)c2cccs2)cc1	-17	?	-27%	?	7%	-8%
Cc1nc(NC2CCCCC2)c2nc(-c3ccccc3)n(CCN3CCCCC3)c2n1	·	?	-48%	?	2%	·
O=S(=O)(c1ccc(NC(=S)NC2CCCC2)cc1)N1CCCC1	·	·	-3%[10 µM]	14µM*	4%	-17%
COC(=O)C1=C(C(=O)OC)[C@@H]2Nc3ccccc3[C@@]23C[C@@H](C(=O)OC)N(C(=O)c2ccco2)C3=N1	·	-15%	18%[10 µM]	-8%[13.5 µM]	2%[14.2 µM]	·
COc1ccc(/C=N/NS(=O)(=O)c2ccc(F)cc2)cc1COc1cc(F)ccc1[N+](=O)[O-]	·	·	·	35µM*	7%	27%
CC1CCCCN1C(=O)CSc1nc(N)cc(=O)[nH]1 (centres undefined)	17	-12%	9%	-7%	10%	7%
Cc1cnc(CN(C)Cc2c(C(=O)N3CCc4ccccc4C3)nc3ccc(Cl)cn23)[nH]1	·	·	20%[10 µM]	18µM*	28%	22%[9.22 µM]
CCCCn1nnnc1SCC(=O)Nc1ccc(N(C)C)cc1	-3	-8%	-9%	25µM*	10µM*	10%[9.22 µM]
COC(=O)CC(c1ccc(C(C)C)cc1)n1cccc1 (centres undefined)	·	·	-10%[10 µM]	-13%	10%	1%
COCCn1c(=O)c(C)nc2cnc(Oc3cccc(Cl)c3)nc21	·	·	-25%	?	34%	·
O=c1cc(-c2ccccc2)[nH]c2cc(Cl)ccc12	-119*	-8%	-195%[96.6 µM]	-10%	27%[88.7 µM]	-1%
Cc1ccc(-c2csc3nc(CN(C)Cc4ccccc4)[nH]c(=O)c23)cc1	·	·	-104%	?	55%	?
Cc1ccccc1N1C(=O)CC(N2CCC(C(N)=O)CC2)C1=O (centres undefined)	?	7%	-9%	?	-22%	-12%
O=[N+]([O-])c1cccc(/C=N/NS(=O)(=O)c2ccccc2)c1	·	·	-4%	?	9%	20%
COC(=O)c1c(C)[nH]c(C(=O)/C=C/c2ccccc2F)c1C	·	·	30%[10 µM]	·	6%	14%[9.22 µM]
COc1ccccc1-n1cnnc1SCC(=O)Nc1cc(C)on1	·	·	-15%[10 µM]	5µM*	10%	-6%
CC(C)c1nc(=S)c2ccccc2[nH]1	-17	?	15%	14µM*	13%	-14%
SMILES	PNC assembly inh	HPGD inh	HTT ATP protect	ALDH1A1 inh	GoLoco inh red	HTT aggregate
CCC(CC)C(=O)Nc1cccc(C(=O)Nc2ccc3c(c2)OCO3)c1	-27	-12%	-13%	13µM*	6%	-2%
Cc1ccc(S(=O)(=O)N2CCN(C(=O)c3c(C)nn(-c4ccccc4)c3Cl)CC2)cc1	-19	-11%	7%[10 µM]	-4%	5%	-20%
NC(=O)C1(NC(=O)[C@@H]2CC3(CC(c4cccc(NC(=O)[C@@H]5CCC(=O)N5)c4)=NO3)CN2C(=O)c2cnccn2)CC1 (some centres undefined)	-2	-13%	9%	22µM*	4%	-6%
O=C(CCc1ccccc1)NCCC1=CCCCC1	?	25µM*	-10%[0.074 µM]	5%	-3%	3%
N#Cc1ccc(COn2nnc3ccccc32)cc1	·	·	-27%	-4%	-4%	4%
CS(=O)(=O)N(CC(=O)NCCSCc1c(F)cccc1Cl)c1ccc2c(c1)OCO2	-24	-13%	1%[10 µM]	2.5µM*	-4%	-24%
COC(=O)[C@@]1(Cc2ccccc2)[C@H]2c3cc(C(=O)N4CCCC4)[nH]c3C[C@H]2CN1C(=O)c1ccccc1	·	-7%	-5%	-3%	6%	·
Cn1c2c(c(=O)n(C)c1=O)C(NS(=O)(=O)c1ccccc1)(C(F)(F)F)C(=O)N2 (centres undefined)	15	-12%	3.5µM*	5%	-1%	11%
O=[N+]([O-])c1ccc(/C([O-])=C(/C(=S)Nc2ccccc2F)[n+]2ccccc2)cc1	·	·	-21%	?	0%	-9%
CCCCCC(=O)c1cc(CC(C(=O)OC)C(=O)OC)cc2cc(OC)c(OC)cc12	·	·	2%[10 µM]	?	·	·
CC(C)(C)NC(=O)NC(=O)CN1CCN(c2ccc(O)cc2)CC1	·	·	-33%	22µM*	-18%	-18%
COc1cc2c(C(=O)N3CCN(C)CC3)c(C)n(-c3ccccc3)c2cc1Br	14	-26%	-16%	?	-5%	7%
CC(=O)Nc1sc2c(c1C(c1ccc(F)cc1)N1CCOCC1)CCCC2 (centres undefined)	3	-11%	-11%	-8%	3%	13%
CCCn1nnc(NC(=O)c2cc(Br)cc(Br)c2OC)n1	-119*	·	10%	11µM*	·	31%
C1CCC[C@H]2CCCN3CC[C@H](CCCCCC[C@@H]4CCCN5CC[C@H](CC1)OC45)OC23	·	·	-5%	11%	4%	·
CCc1ccc(NC(=O)c2cnn(-c3ccccc3)c2C2CCNCC2)cc1	·	·	-22%	4%	-1%	?
CCCN(CCc1ccccc1)[C@H]1CCc2c(O)cccc2C1	·	·	31%[1.9 µM]	·	·	·
CCCCCCCN(C(=O)CCl)c1ccccc1C	?	-4%	5%[10 µM]	0.5µM*	4%	-25%
Cc1cccc(COc2ncnc3nc[nH]c23)c1	30	-4%	·	1%	0%	-30%
